Consider 30 molecules from the supplement of paper PMC12632987.

The full ranking holds about 4,500 sequences; the median of “median log2 fold change of GCK-ALFA target abundance (FLAG IP / Myc IP barcode read proportion)” is about 0.078, and the lowest 2% start at about -0.6. Many of the other results were omitted from the sample, so the lowest values are more common in it than they were.

B1: GBRAP_160_4006 (protein)
chain: SEEAEKLIKEIKEIFEELKKDIEGLTPEERLTLAKGYAGEILQLAESSKVISDEAVDKIAEILDEFLEELEKNKNAPLEYWKKLIEETLKKIEEVIKEDS
B2: GBRAP_43_5749 (protein)
chain: DEELVAGAVEFTLLAAEDPSISPETVLRAFKATLDLIADTGVRLEEELVAAAAAVAKRLSPEQVEALIEHIKELAAASPEVKETFEAAEEVLRAELAKRR
B3: GBRAP_150_3886 (protein)
chain: DLETALTIASSALDILEATIEDGPKLLEHALKLTKALVDEVKDFSEELQKLAKEALKKIEEAIKLVKAGGKPEEIKKLLEEAAKLLEELEKLLEKKIEEE
B4: GBRAP_52_5963 (protein)
chain: MEARMEALLDELLALRRAGDEAGAEALAREIAETLDDEELRLLGDVLVARIRASDLETAELLLDLAIMLADVLEELGRDPRLASDLLGRAAAAAYALEQA
B5: GBRAP_83_6915 (protein)
chain: MKEITVAAVGDHIDEAFDAAIDLKKEGVEKIIVEAIIKPEEVPRLLEAVKRALEAGVNLELEVFLEGATEEEAEEVEKKLKEIAKEAGKEVKVTVEVIEP
B6: GBRAP_9_7146 (protein)
chain: MEEMVEKIREVMEDAFEEVREIVPEEVKPLVDELREEALKRFEEVVADKSKTKEEIREAAKELIEEFTERVSEKVSPEIAKMVEAIGLTAKLEIEEIYEE
B7: GBRAP_11_2904 (protein)
chain: KKEKLEKLAELLKKAVALLKELLAKGTDDEKLHAEALKVAEEALKLAKEVLDESDVELAEEAVELLKQAKADPANAAQYVQQALAIFSVLEGQVLLKIEE
B8: GBRAP_96_7096 (protein)
chain: MLEEAEALVRELIAALDTDPERARALAERLLEFPVEVVTEAIVRVVKDPADAAKLAELLLELGDEKAEEVLLEAAEKAPGDISKAIIDAMQAYEEAKEAA
B9: GBRAP_184_5075 (protein)
chain: SVREETIRVENVEEARAKMAALAERVRDHRGDLVVLVEMPEADLEIMRAVLEGLAAILAAGYARRVTVGFDAEVTEEQVDEAVALADRLGVNVVLPLKEE
B10: GBRAP_125_3111 (protein)
chain: DMEEVLEALAIVLRALGFDDDEIEEALELARRYGIKGTMIAVALAEGYEEVADLLEKLTEEEVKQALLETAAAIKANPELTPEEVKELLEEVLKKLLAAS
B11: GBRAP_160_4005 (protein)
chain: SAEIEALIKEIEELVKETKEWMKGLSPEERLTLARGMVGEIIQLAIDSPAVSDETEDKIAEIGDETIARLEANANASLEVWEKILDDYLEKVKELLKSDE
B12: GBRAP_11_2908 (protein)
chain: KKEKLKEAAKLAEKAAKLIEQLIKNGADDKELWAEAEKAAEELLKLAKEYLDESTVELAEYALELLKKAQADPKNAQQYLNEALATVRVILGQILLAIEE
B13: GBRAP_78_6697 (protein)
chain: EVEELLEKALELLDQALKLSKQLPEDLRNEVTYHLVEAITDLEEAIEEGADLEELKEALEHLDKAIALVKANDTPLTQPLLKLLTEAKKLLEEAIKKLEE
B14: GBRAP_125_3109 (protein)
chain: SEDELLAALRALARALGFSEEEAEEAAELARRFSLRQTLYAIFLAEGEEELADLVEQLTEEQARAALAALAAWLAAHPDATKEEVLAQARAILEAELARA
B15: GBRAP_9_7186 (protein)
chain: MQEKKEKILEEVKEELELAIEVAPEEYKELIKEKTEEVLKELEKAVKDENTTLEELLKKLEELFEKLIEIAKKNVPKETYLQIEAILGTAILSAEEIIEE
B16: GBRAP_26_5464 (protein)
chain: MEEAFREASDRVDEIAAKLSNPEAAAAVRAEADTILLELEERIEAGEDIEKAVKEAEEEFLKEAREIGKEEGLPEEEIERLEKELSEVFKELEERLKKAK
B17: GBRAP_160_4037 (protein)
chain: NEKLKKLKKFAEEVFEEAKELVEGTSVEEAAVIIDVAAGEIIMEAVELGIDDDELEDFIDEIGDEAVAYLLAHPDLSEEEIKELIEEAREKVLEKIDEAE
B18: GBRAP_160_4038 (protein)
chain: NEKLEKLAKFAEEVFKEAEELIKGTTVEEAAVIVDVATGEIIMEAVELGIDNDELEDFIDEIGDEAVAYLLAHPDLTEEEIQALVKEAKEKILKKIKEAS
B19: GBRAP_52_6009 (protein)
chain: MREELRERLEEALALVRAGRLEEARALVTELVESLDEEELELLIELLAEMAREAAPEDFDAVWTLAELVAEEMRRAGKDEVLADLLEARVAAALYEAEQR
B20: GBRAP_52_5877 (protein)
chain: MLEEAVKLLEEAVKAKKEGKEKELKEILKKIVEEFSEETILAAVKKLAEKVLTKSLEEAEAFYETVELLSDILLEAGKSEEIASLMEAIAGATLYTVEQK
B21: GBRAP_11_2629 (protein)
chain: KKEILKKKAELAKKLAEKVEKLLKEGVDNEELLKEIEKLLKEIAELTEKYGTEADKSLVEVAKELFEEAKKDKENKEKYLKELLAAAKVLEGDYLLEIEE
B22: GBRAP_35_5618 (protein)
chain: MSDEELTDMLVDLIEDATAAVPDVSVETLAAIAASLSRAVRSLAEELAGNAENLRRLADAVEALRDAIERHHGDDPLAQETIAALTATAEEIRARAAASE
B23: GBRAP_160_4664 (protein)
chain: SEEIEKLLEEIRELLLETLDWTKDLDPASREALLRAAVGDVLQLLFENPLVTDEVEDYAEEVLEEMREYVLANPDLTDEEREALVDEVVDKIREKILEES
B24: GBRAP_11_2937 (protein)
chain: EKEKLKKAQELAKEAQELLKKIQKAGKLDEELLKKAQELLKKAAELAKELGLEEEQKDLELAQELLEEVQKAGKLDETKVAAAQALVFDVAHELEEKLEE
B25: GBRAP_52_6133 (protein)
chain: MREELREKVLELLELVKAGKLEEAKKRLLKIAKELSDEELREFAREFAEVVRELPPEDLDAAAELLELAEEALEEAGRPEELISLLIGEGARALYEVEQR
B26: GBRAP_11_2673 (protein)
chain: MKEKLLEAAELAEKAAKLVEELIKEGVDNEELLKELKKLLEELKKLAKEYLSKALQKDVEVAEELFKELLEDEENRLEYAEQLLAALRVLEGNLLLEADE
B27: GBRAP_52_6314 (protein)
chain: MSERMEELARRLLELMLAGDEEGARALIRELVKTLSEEELLLLAEELARLAKTLDAEGLDALARLLELIEDEMEEEGVDERIIAEIRGIIITAIYEAEQR
B28: GBRAP_53_6413 (protein)
chain: AEAEIAALRAEVKATARAAAAADEATLAALVAEIGALLAALKAAGMPDEELTALAEEVARTLRAAGAPDSALVALAGHLAALGLEEATAAVAEEAVEELE
B29: GBRAP_35_5549 (protein)
chain: DSDREIAEMLVDTIEDIVEALPDVSEEDKIALAKAAIRLARDLVELKPKDEELIKRAIEALERIKEILEESDLPEEDKEELIEEIEELIEELKKLLEENK
B30: GBRAP_35_5548 (protein)
chain: DSDEETAEMLVDTIEDIVEALPDVSEEDRVALAEAALRLARDLVELQPKNKELIKRAIEALERIKEIIEESDLPEEVRERLVREIEELIEELKKILEENE

Sequence of GABARAP, O95166 (O95166 whole entry, the tested form may be a part): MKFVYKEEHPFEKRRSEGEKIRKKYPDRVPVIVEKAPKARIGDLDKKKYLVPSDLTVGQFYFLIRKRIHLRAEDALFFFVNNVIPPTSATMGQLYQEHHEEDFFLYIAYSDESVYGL

The target of this assay is GABARAP, O95166. Kind of assay: median log2 fold change of GCK-ALFA target abundance (FLAG IP / Myc IP barcode read proportion) (log2 ratio); each designed protein is fused to an ALFA-tag nanobody in HEK293 cells to bring the named protein to FLAG-tagged glucokinase (GCK); Myc marks an untargeted standard; higher = target protein stabilised (more abundant). The conditions noted are these: target protein: 3xFLAG-MCP-GCK-ALFA reporter; HEK293 landing pad (RPLP). Summed up:
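Binders fused to an ALFA nanobody were recombined as a library into HEK293 landing-pad cells, which were induced with 2 μg mL^−1 doxycycline and then transfected to express a FLAG-tagged target and a Myc-tagged standard. After 48 h, circular RNA barcodes recovered by anti-FLAG and anti-Myc immunoprecipitation of lysates were reverse transcribed, amplified and sequenced. Each binder's target abundance is the median log2 ratio of FLAG to Myc barcode read proportions, from barcodes present at ≥10^−7 in both replicates, binders carrying ≥3 barcodes per replicate, a 10^−6 pseudocount and pooled replicates.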
For B1, the “median log2 fold change” value is -0.00151. The same measure for B2: 0.142; for B3: 0.00752; for B4: -0.635. In the case of B5 it was 0.19. In the case of B6 it was 0.209; in that of B7, 0.354; in that of B8, 0.123.

For the molecule B9, the “median log2 fold change” value turned out to be 0.0908. The same measure for B10: -0.903. In the case of B11 it was 0.201; in that of B12, 0.209. In the case of B13 it was 0.0855; in that of B14, -0.77; in that of B15, -0.362. Consider B16, for which the “median log2 fold change” value is 0.274. The same measure for B17: -0.581. The same measure for B18: -0.621; for B19: -0.0383; for B20: 0.168. In the case of B21 it was 0.182; in that of B22, -1.48. For B23, the “median log2 fold change” value is -0.406. As for B24, the “median log2 fold change” value was 0.139. The same measure for B25: 0.086. In the case of B26 it was 0.0764; in that of B27, -0.236. For B28, the “median log2 fold change” value turned out to be 0.295. In the case of B29 it was -0.761.

Consider B30, for which the “median log2 fold change” value was -0.485.
